PubChem BioAssay AID602428 (Sanford-Burnham Center for Chemical Genomics, 2012)
Screen size: about 2,500 compounds; about 980 (39%) were called active.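 How the source made its calls: active means mean inhibition at 5 µM reaching about 45% (limit read from the data); inactive means the rest.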 Only a sample is shown.

assay: blockers of Gli reporter signaling – single concentration, luciferase luminescence, Sufu-KO-LIGHT cells, confirmation (AID 602428); conditions: at 5 µM, active compounds read high;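 further: plate controls were DMSO-treated cells for no effect and wells lacking cells for full effect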

inhibition, inactive:
CCN1/C(=C/C(=S)Nc2ccccc2)Sc2ccccc21 9.5%
CC(=O)Nc1ccc(NC(=O)c2ccc3c(c2)C(=O)N(c2ccccc2C)C3=O)cc1 28.9%
O=C(NCCOCc1ccc(Cl)cc1)c1ncn[nH]1 9.09%
O=C(c1cc(Cl)cc(Cl)c1)N1CCC(=O)N(C(COCc2ccccc2)Cc2ccccc2)CC1 (configuration not stated) 7.41%
Cc1nn(C)c(Cl)c1CN1CCC(n2nccc2NC(=O)C2CCCC2)CC1 14%
CCNC(=S)N(CCN(CC)CC)Cc1cc2cc3c(cc2[nH]c1=O)OCO3 20.6%
COc1cc(C(=O)OC2CCOC2=O)c([N+](=O)[O-])cc1OC (configuration not stated) 7.05%
CN(C)CCSc1nc(N)c2c3c(sc2n1)COC(C)(C)C3 16.1%
CCC1CCCCN1CCCNC(=O)Cn1nc(-c2ccccc2)ccc1=O (configuration not stated) 13.3%
CC(=O)OCCC(C)C 21.6%
CNc1nnc(-c2ccco2)s1 23.3%
CCC(Cc1ccccc1)NC(=O)C1CCCCC1 (configuration not stated) 6.07%
c1c2c(cc3sc(N4CCCCC4)nc13)OCCO2 34.5%
CC(C)c1ccc(OCC(O)CN2CCN(c3ccccn3)CC2)cc1 (configuration not stated) 10.6%
Cc1ccc(Nc2nc(N3CCOCC3)nc(N3CCOCC3)n2)cc1Cl 33.3%
CCOc1ccc(-n2c(O)c(/C=N/c3ccnn3Cc3ccncc3)c3ccccc3c2=O)cc1 28%
COc1ccc(C(=O)NCc2nnc(SCCOc3ccccc3)n2C)cc1 28.6%
Cc1ccc(NC(=S)Nc2ccc(F)cc2)cc1 -13.7%
Cc1cc2[nH]ncc2cc1NC(=S)NC(=O)c1ccccc1 6.93%
COc1ccccc1N1CCN(Cc2cc(OC)c3c(c2)OCO3)CC1 14.2%
CC(C)Oc1ccc(/C=N/NC(=O)c2nnn(-c3nonc3N)c2CN(C)C2CCCCC2)cc1 24.6%
COc1cccc(-n2cc(C(=O)O)c3ccccc3c2=O)c1 22.9%
Cc1onc(-c2ccccc2)c1C(=O)Nc1ccccc1C#N 14.9%
CCN(CC(=O)Nc1cc(Cl)ccc1C)C(=O)CSCc1ccc(C)cc1 28.9%
CCN(CC)S(=O)(=O)c1ccc(Cl)c(C(=O)NC(C)C(c2cccs2)N2CCCC2)c1 (configuration not stated) 15.2%
Cc1ccc(-c2nc(CSCC(=O)NC3CCN(Cc4ccccc4)CC3)c(C)o2)cc1 23.9%
O=C1/C(=C\c2cccnc2)CN(Cc2ccccc2)C/C1=C\c1cccnc1 19.9%
CCc1c(C)nc2cc(C)[nH]n2c1=O 29.9%
CC(C)C(=O)Nc1nnc(SCC(=O)N2C(C)CCCC2C)s1 (configuration not stated) 17.7%

inhibition, active:
C/C(=N\Nc1ccc(Cl)nn1)c1ccccc1O 47.1%
Cc1ccc(C(=O)C[n+]2cc(-c3ccccc3)n3c2CCCCC3)cc1 70.7%
O=C(Cn1cc(C(=O)C2CC2)c2ccccc21)Nc1ccccc1Cl 60.3%
CC(=O)Nc1cccc(OCC(=O)/C=C2\N(C)c3ccccc3C2(C)C)c1 54.9%
Cc1ccc(O)c(NC(=O)COc2cc(C)ccc2C)c1 76.8%
COc1ccccc1C1C2=C(COC2=O)Nc2cc3c(cc21)OCO3 (configuration not stated) 48.7%
C=CCNC(=S)/N=c1/ccccn1Cc1ccccc1 50.8%
N#Cc1ccc(C(=O)Nc2nc(-c3cccs3)c(C(=O)C(F)(F)F)s2)cc1 66%
CCCCC(=O)NC(c1ccc(OC)c(OC)c1)c1ccc2cccnc2c1O (configuration not stated) 55%
C=CCC1(CC=C)CCCN1C(=O)c1cc(COc2ccc(-n3cncn3)cc2)on1 78.5%
CC(=O)N1CCCc2cc(S(=O)(=O)N3CCCC(C(=O)N4CCN(c5cccc(Cl)c5)CC4)C3)ccc21 (configuration not stated) 66.9%
C=CCOc1nc2c(c(=O)n(C)c(=O)n2C)n1Cc1ccc(Cl)cc1Cl 50.9%
CC[n+]1c(C)n(-c2ccccc2)c2ccc(NC(C)=O)cc21 80.2%
